PubChem BioAssay (EPA / NIEHS)
Records with an inconclusive call do not appear. Activity calls are given as the source filed them. How the source made its calls: active means hit-call score of the fitted dose curve at least 0.9, where 1 is the maximum; inconclusive means response in the unintended direction; inactive means score below 0.9.

Each compound was assayed against Estrogen receptor (Homo sapiens) + Estrogen receptor beta (Homo sapiens) (UniProt P03372+Q92731) (assay: OT_ER_ERaERb_0480: Odyssey Thera (OT) 8-hour HEK293T Protein-Complementation Assay for Estrogen Receptor-alpha/-beta Heterodimer (AID 2283352)).
Sequence of Estrogen receptor (Homo sapiens) + Estrogen receptor beta (Homo sapiens) (P03372 whole entry, looked up, the tested form may be a part): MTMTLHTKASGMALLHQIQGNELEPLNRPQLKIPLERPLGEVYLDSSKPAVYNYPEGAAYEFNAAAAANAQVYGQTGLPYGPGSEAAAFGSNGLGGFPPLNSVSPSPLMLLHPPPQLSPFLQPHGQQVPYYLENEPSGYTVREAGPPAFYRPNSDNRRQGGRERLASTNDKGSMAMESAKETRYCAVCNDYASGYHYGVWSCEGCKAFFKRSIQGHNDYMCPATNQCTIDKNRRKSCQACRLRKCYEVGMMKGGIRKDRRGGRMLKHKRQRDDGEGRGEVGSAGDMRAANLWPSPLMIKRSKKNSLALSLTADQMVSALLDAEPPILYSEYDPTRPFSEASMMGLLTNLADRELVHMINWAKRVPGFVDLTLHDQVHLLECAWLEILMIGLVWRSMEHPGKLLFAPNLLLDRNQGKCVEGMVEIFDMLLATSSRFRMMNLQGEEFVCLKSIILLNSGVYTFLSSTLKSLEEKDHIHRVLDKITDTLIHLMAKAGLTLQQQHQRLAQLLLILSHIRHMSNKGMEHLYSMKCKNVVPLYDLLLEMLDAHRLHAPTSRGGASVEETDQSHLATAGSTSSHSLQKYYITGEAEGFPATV
Sequence of Estrogen receptor (Homo sapiens) + Estrogen receptor beta (Homo sapiens) (Q92731 whole entry, looked up, the tested form may be a part): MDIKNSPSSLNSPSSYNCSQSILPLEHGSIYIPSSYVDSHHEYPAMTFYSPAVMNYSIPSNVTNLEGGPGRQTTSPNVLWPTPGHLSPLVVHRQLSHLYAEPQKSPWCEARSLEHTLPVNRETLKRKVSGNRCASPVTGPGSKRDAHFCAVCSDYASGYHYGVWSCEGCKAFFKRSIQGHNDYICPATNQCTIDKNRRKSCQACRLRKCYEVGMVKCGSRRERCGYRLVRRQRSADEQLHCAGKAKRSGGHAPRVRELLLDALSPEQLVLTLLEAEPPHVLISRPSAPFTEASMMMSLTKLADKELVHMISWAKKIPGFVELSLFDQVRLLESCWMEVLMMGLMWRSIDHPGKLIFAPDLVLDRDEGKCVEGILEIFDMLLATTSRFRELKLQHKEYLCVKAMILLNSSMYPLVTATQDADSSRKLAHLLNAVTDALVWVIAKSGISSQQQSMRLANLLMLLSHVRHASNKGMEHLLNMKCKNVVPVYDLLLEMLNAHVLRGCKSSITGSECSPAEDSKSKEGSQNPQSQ
Procedure: OT_ER_ERaERb_0480 is a cell-based assay that uses HEK293T, a human kidney cell line, with measurements taken at 8 hours after chemical dosing in a 384-well plate.OT_ER_ERaERb_0480 is one of one assay component(s) measured or calculated from the OT_ER_ERaERb_0480 assay. It is designed to make measurements of protein fragment complementation, a form of binding reporter, as detected with fluorescence intensity signals by Protein-fragment Complementation technology.Data from the assay component OT_ER_ERaERb_0480 was analyzed into 1 assay endpoint. This assay endpoint, OT_ER_ERaERb_0480, was analyzed in the positive analysis fitting direction relative to DMSO as the negative control and baseline of activity. Using a type of binding reporter, measures of receptor for gain-of-signal activity can be used to understand the binding at the pathway-level as they relate to the gene ESR1 and ESR2. Furthermore, this assay endpoint can be referred to as a primary readout, because the performed assay has only produced 1 assay endpoint. To generalize the intended target to other relatable targets, this assay endpoint is annotated to the nuclear receptor intended target family, where the subfamily is steroidal.
Protein-fragment complementation assay, or PCA, is a method for the identification and quantification of protein-protein interactions. In the PCA, the proteins of interest ("bait" and "prey") are each covalently linked to fragments of a third protein (e.g. DHFR, which acts as a "reporter"). Interaction between the bait and the prey proteins brings the fragments of the reporter protein in close proximity to allow them to form a functional reporter protein whose activity can be measured. […] Fluorescent signal in the basal state of the assay is very low and is primarily punctuate and cytoplasmic. Modulation of this assay is quantified as an increase in mean fluorescence intensity in the nucleus (for agonists) or in the nucleus and cytoplasm (antagonists) relative to vehicle controls, and can be quantified on a high content imaging device or a laser scanning cytometer. The latter instrument is favored for this assay because of the rapid mode of data acquisition, the ability to acquire data from the entire cell population in a well (as opposed to a fraction of the well on the high content devices) and the larger dynamic range typically achieved with this instrument. To assess sensitivity of the ER alpha/ER beta LBD assay to ligand, cells were treated with the ER agonist 17- beta-estradiol (E2) in 10-point concentration- response format for 8 hours and monitored response on a laser scanning plate cytometer (Acumen eX3; TTP Lab Tech).

Structure (SMILES)	outcome	AC50
Cc1cccc([N+](=O)[O-])c1C	inactive	–
Cc1ccc(C(C)C)c(O)c1	inactive	–
COc1cc(C=O)ccc1O	inactive	–
CCCCCCOCCO	inactive	–
O=C(O)CCCCC(=O)O	inactive	–
CCCCCCCCCCC	inactive	–
COC(=O)c1ccc(O)cc1	–	50 µM (active)
CCCCCCCCCCO	inactive	–
CCCCOC(=O)CCCCCCCCC(=O)OCCCC	inactive	–
CCCCCCCCCCCCCO	inactive	–
CCCCCCCC=O	inactive	–
CC1=C(/C=C/C(C)=C/C=C/C(C)=C/CO)C(C)(C)CCC1	inactive	–
Cc1oc(-c2ccccc2)nc1CCOc1cccc2c1ccn2CCC(=O)O	inactive	–
COc1cc(-c2nc(NC(=O)c3cc4cc(C)cc(C)c4n3CC(=O)O)sc2CCC2CCCCC2)c(OC)cc1Cl	inactive	–
C1CCC(SSC2CCCCC2)CC1	–	50 µM (active)
Cc1nc(-c2ccc3c(c2)CCN(CCC2CCC(NC(=O)/C=C/c4ccc(F)cc4)CC2)CC3)no1 (stereo not given)	inactive	–
Cc1cccc(C)c1O	inactive	–
CNC(=O)[C@H]1O[C@@H](n2cnc3c(NCc4cc(Cl)ccc4OCc4cc(C)no4)ncnc32)[C@H](O)[C@@H]1N	inactive	–
O=c1c(O)c(-c2ccc(O)c(O)c2)oc2cc(O)cc(O)c12	–	13.4 µM (active)
CCCCc1ccc2c(n1)[C@@H](c1ccc(OC)cc1C[C@H](C)C(=O)O)[C@H](C(=O)O)[C@H]2c1ccc2c(c1)OCO2	inactive	–

Structure (SMILES)	outcome	AC50
Cc1c(C(=O)O)c(O)cc2c1C(=O)c1c(O)c([C@@H]3O[C@H](CO)[C@@H](O)[C@H](O)[C@H]3O)c(O)c(O)c1C2=O	inactive	–
CCCCN(CCCC)CCCC	inactive	–
CC(C)c1ccc(C(=O)N=C(N)N)cc1S(C)(=O)=O	inactive	–
Nc1nc(N)c2nc(CNc3ccc(C(=O)N[C@@H](CCC(=O)O)C(=O)O)cc3)cnc2n1	inactive	–
CCCCCC(=O)O	inactive	–
CCCCCCC(=O)OCC	inactive	–
CN1CCCC1=O	inactive	–
CC(=O)OCCOCCOCCOC(C)=O	inactive	–
CCc1c(C(=O)NN2CCCCC2)nn(-c2ccc(Cl)cc2Cl)c1-c1ccc(Br)cc1	inactive	–
CC(=O)Oc1ccccc1C(=O)O	inactive	–
NCC1(Cc2noc(=O)[nH]2)CCCCC1	inactive	–
Oc1ccc2c(c1)OC[C@@H](N1CCC(O)(c3ccc(F)cc3)CC1)[C@H]2O	inactive	–
COCCOCCOC	inactive	–
CCOC(=O)CCC(=O)OCC	inactive	–
CCCCCCCCCCCC(=O)OC	inactive	–
CCOC(=O)C(C)(C)Oc1ccc(Cl)cc1	inactive	–
O=C(O)Cc1ccccc1Nc1c(Cl)cccc1Cl	inactive	–
C[Si]1(C)O[Si](C)(C)O[Si](C)(C)O[Si](C)(C)O1	inactive	–
O=C(N[C@@H](Cc1ccccc1)[C@@H](O)C(=O)N1C[C@@H](O)[C@@H](O)C1)c1cc2cc(Cl)ccc2[nH]1	inactive	–
NS(=O)(=O)c1cc2c(cc1Cl)NCNS2(=O)=O	inactive	–
